According to PubChem BioAssay (EPA / NIEHS):
“And” between values parts separate entries of the source, which are not always exact repeats. Equal entries are not always repeated. Some structures have more than one record in an assay (separate samples or runs), and their calls can disagree. The source made the active and inactive calls. Rule for the calls: active = hit-call score of the fitted dose curve at least 0.9, where 1 is the maximum; inactive = score below 0.9.

Columns and labels:
[1] = read-out: Interferon-gamma inducible Protein 10 (IP10), CXCL10 (gene 3627); assay: BSK_BE3C_IP10: BioMAP Diversity Plus: BE3C Assay for Interferon-gamma inducible Protein 10 (IP10) Biomarker Activity (AID 2283034); conditions: primary human bronchial epithelial cells; actives raise or lower the signal
Summary of the method: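 IP-10 quantified by ELISA serves as the endpoint. Cells: primary human bronchial epithelium, read 24 h after compound addition. Activity is derived by bidirectional fitting with DMSO as negative control.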

[2] = read-out: Monokine induced gamma interferon (MIG), CXCL9 (gene 4283); assay: BSK_BE3C_MIG: BioMAP Diversity Plus: BE3C Assay for Monokine induced gamma interferon (MIG) Biomarker Activity (AID 2283035); conditions: primary human bronchial epithelial cells; actives raise or lower the signal;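 note: MIG protein measured by ELISA in BE3C cultures after 24 h of dosing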
Summary of the method: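 hu bronchial epithelial 1° cells, 24 h cpd; MIG by ELISA; bidirectional fit, DMSO = baseline.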

[3] = read-out: Plasminogen activator inhibitor-1 (PAI1), SERPINE1 (gene 5054); assay: BSK_BE3C_PAI1: BioMAP Diversity Plus: BE3C Assay for Plasminogen activator inhibitor-1 (PAI1) Biomarker Activity (AID 2283037); conditions: primary human bronchial epithelial cells; actives raise or lower the signal
Summary of the method: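 Values derive from bidirectional fitting against DMSO baseline of PAI-1 levels, measured by ELISA in human bronchial epithelial cells 24 h after compound addition.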

[4] = read-out: urokinase plasminogen activator (uPA), PLAU (gene 5328); assay: BSK_BE3C_uPA: BioMAP Diversity Plus: BE3C Assay for urokinase plasminogen activator (uPA) Biomarker Activity (AID 2283038); conditions: primary human bronchial epithelial cells; actives raise or lower the signal
Summary of the method: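 Using confluent primary human lung bronchial epithelial cultures, we dosed chemicals, waited 24 h, then ran a uPA ELISA, fitting bidirectionally against DMSO.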

[5] = read-out: Urokinase-type plasminogen activator receptor (uPAR), PLAUR (gene 5329); assay: BSK_BE3C_uPAR: BioMAP Diversity Plus: BE3C Assay for Urokinase-type plasminogen activator receptor (uPAR) Biomarker Activity (AID 2283039); conditions: primary human bronchial epithelial cells; actives raise or lower the signal;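 note: uPAR protein level measured by ELISA on the cells; cells exposed to compound for one day before measurement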
Summary of the method: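 Steps: dose human primary bronchial epithelial cells, incubate 24 h, measure uPAR by ELISA, then fit gain- or loss-of-signal response bidirectionally relative to DMSO.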

[6] = read-out: Interleukin-6 (IL6), IL6 (gene 3569); assay: BSK_CASM3C_IL6: BioMAP Diversity Plus: CASM3C Assay for Interleukin-6 (IL6) Biomarker Activity for (AID 2283040); conditions: primary human coronary artery smooth muscle cells; actives raise or lower the signal
[7] = read-out: Tissue plasminogen activator (tPA), PLAT (gene 5327); assay: BSK_BE3C_tPA: BioMAP Diversity Plus: BE3C Assay for Tissue plasminogen activator (tPA) Biomarker Activity (AID 2283041); conditions: primary human bronchial epithelial cells; actives raise or lower the signal
Summary of the method: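 Gain- or loss-of-signal in tPA, measured by ELISA, derived by bidirectional fitting against DMSO. Cells: human primary bronchial epithelial; read at 24 h after chemical dosing.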

[8] = read-out: Interleukin-8 (IL8), CXCL8 (gene 3576); assay: BSK_CASM3C_IL8: BioMAP Diversity Plus: CASM3C Assay for Interleukin-8 (IL8) Biomarker Activity (AID 2283042); conditions: primary human coronary artery smooth muscle cells; actives raise or lower the signal;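 note: IL-8 protein level quantified by ELISA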
[9] = read-out: Human Leukocyte Antigen - DR isotype (HLADR), HLA-DRA (gene 3122); assay: BSK_CASM3C_HLADR: BioMAP Diversity Plus: CASM3C Assay for Human Leukocyte Antigen - DR isotype (HLADR) Biomarker Activity (AID 2283043); conditions: primary human coronary artery smooth muscle cells; actives raise or lower the signal;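 note: cell-surface HLA-DR protein level quantified by ELISA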
[10] = read-out: Macrophage colony-stimulating factor (MCSF), CSF1 (gene 1435); assay: BSK_CASM3C_MCSF: BioMAP Diversity Plus: CASM3C Assay for Macrophage colony-stimulating factor (MCSF) Biomarker Activity (AID 2283044); conditions: primary human coronary artery smooth muscle cells; actives raise or lower the signal;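 note: M-CSF protein amount quantified by ELISA after 24 h exposure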
[11] = read-out: Low-density lipoprotein receptor (LDLR), LDLR (gene 3949); assay: BSK_CASM3C_LDLR: BioMAP Diversity Plus: CASM3C Assay for Low-density lipoprotein receptor (LDLR) Biomarker Activity (AID 2283045); conditions: primary human coronary artery smooth muscle cells; actives raise or lower the signal;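 note: LDLR protein level on the cell surface quantified by ELISA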
[12] = read-out: Monocyte Chemoattractant Protein-1 (MCP1), CCL2 (gene 6347); assay: BSK_CASM3C_MCP1: BioMAP Diversity Plus: CASM3C Assay for Monocyte Chemoattractant Protein-1 (MCP1) Biomarker Activity (AID 2283046); conditions: primary human coronary artery smooth muscle cells; actives raise or lower the signal;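 note: MCP-1 level quantified by ELISA 24 h after dosing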
[13] = BSK_CASM3C_Proliferation: Cell Proliferation Assessment in the BioMAP Diversity Plus: CASM3C Assay (AID 2283047); conditions: primary human coronary artery smooth muscle cells;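 note: sulforhodamine B total protein stain as relative cell number at 560 nm; sub-confluent cells exposed 48 h before staining; fitted both ways against DMSO so gain or loss of cell number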
[14] = read-out: Monokine induced gamma interferon (MIG), CXCL9 (gene 4283); assay: BSK_CASM3C_MIG: BioMAP Diversity Plus: CASM3C Assay for Monokine induced gamma interferon (MIG) Biomarker Activity (AID 2283048); conditions: primary human coronary artery smooth muscle cells; actives raise or lower the signal;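 note: MIG protein level measured by ELISA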
[15] = read-out: serum amyloid A (SAA), SAA1 (gene 6288); assay: BSK_CASM3C_SAA: BioMAP Diversity Plus: CASM3C Assay for serum amyloid A (SAA) Biomarker Activity (AID 2283049); conditions: primary human coronary artery smooth muscle cells; actives raise or lower the signal;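 note: SAA protein level quantified by ELISA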
[16] = BSK_CASM3C_SRB: Viability Assessment in the BioMAP Diversity Plus: CASM3C Assay (AID 2283050); conditions: primary human coronary artery smooth muscle cells;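 note: total protein by SRB staining as cytotoxicity measure in parallel cultures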
[17] = read-out: Thrombomodulin, THBD (gene 7056); assay: BSK_CASM3C_Thrombomodulin: BioMAP Diversity Plus: CASM3C Assay for Thrombomodulin Biomarker Activity (AID 2283051); conditions: primary human coronary artery smooth muscle cells; actives raise or lower the signal;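 note: thrombomodulin protein level measured by ELISA 24 h after dosing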
[18] = read-out: Tissue Factor, F3 (gene 2152); assay: BSK_CASM3C_TissueFactor: BioMAP Diversity Plus: CASM3C Assay for Tissue Factor Biomarker Activity (AID 2283052); conditions: primary human coronary artery smooth muscle cells; actives raise or lower the signal;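 note: cell surface tissue factor protein level read by ELISA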
[19] = read-out: Interferon-gamma inducible Protein 10 (IP10), CXCL10 (gene 3627); assay: BSK_hDFCGF_IP10: BioMAP Diversity Plus: hDFCGF Assay for Interferon-gamma inducible Protein 10 (IP10) Biomarker Activity (AID 2283053); conditions: primary human foreskin fibroblasts; actives raise or lower the signal
Summary of the method: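 Cells: human dermal foreskin fibroblasts. Exposure: 24 h post-dosing. Detection: IP-10 ELISA, with values expressed against DMSO controls and fitted in both directions.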

[20] = read-out: Transforming growth factor beta 1 (TGFb1), TGFB1 (gene 7040); assay: BSK_BE3C_TGFb1: BioMAP Diversity Plus: BE3C Assay for Transforming growth factor beta 1 (TGFb1) Biomarker Activity (AID 2283036;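 note: TGF-b1 protein level measured by ELISA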); conditions: primary human bronchial epithelial cells; actives raise or lower the signal
Summary of the method: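 Bronchial epithelial primary cells are treated with test chemical, then TGF-b1 is quantified by ELISA after 24 hours. Values derive from bidirectional fitting against DMSO, with cytotoxicity checked by SRB staining in parallel cultures.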

Measured: AC50

NC(=O)C(F)(F)C(F)(F)F
not listed: [20]
inactive: all other assays above

O=[N+]([O-])c1ccc(Cl)c(Cl)c1
not listed: [5]
inactive: all other assays above

O=S(=O)(F)C(F)(F)C(F)(F)C(F)(F)C(F)(F)C(F)(F)C(F)(F)C(F)(F)C(F)(F)F
not listed: [20]
inactive: all other assays above

FC(F)(F)C(F)(C(F)(F)F)C(F)(F)C(F)(F)CC1CO1 (configuration not stated)
not listed: [20]
inactive: all other assays above

Cc1ccc([N+](=O)[O-])cc1C
inactive: all assays above

COP(=O)(CCC(=O)NCO)OC
active: [6] 1.56 µM | [9] 0.3 µM
inactive: [1] | [2] | [3] | [4] | [5] | [6] | [7] | [8] | [9] | [10] | [11] | [12] | [13] | [14] | [15] | [16] | [17] | [18] | [19]

O=C(O)C(F)(F)OC(F)(F)C(F)(F)OC(F)(F)F
active: [4] 1.42 µM | [12] 1.03 µM | [14] 1.17 µM
inactive: [1] | [2] | [3] | [4] | [5] | [6] | [7] | [8] | [9] | [10] | [11] | [12] | [13] | [14] | [15] | [16] | [17] | [18] | [19]

CCOP(=S)(Oc1ccc([N+](=O)[O-])cc1)c1ccccc1 (configuration not stated)
active: [7] 2.17 µM | [9] 14.2 µM | [11] 20 µM | [13] 20 µM | [17] 12.9 µM | [19] 20 µM
not listed: [16]
inactive: all other assays above

OCC(F)(F)OC(F)(F)C(F)(F)OC(F)(F)C(F)(F)OC(F)(F)CO
active: [1] 44.9 µM and 35.8 µM | [13] 47.2 µM | [19] 26.5 µM and 24.2 µM
inactive: [2] | [3] | [4] | [5] | [6] | [7] | [8] | [9] | [10] | [11] | [12] | [13] | [14] | [15] | [16] | [17] | [18]

ClC(Cl)(Cl)c1ccccc1
inactive: all assays above

Cc1ccc(O)cc1C
active: [12] 0.658 µM
inactive: all other assays above

O=C(O)C=CC(F)(C(F)(F)F)C(F)(F)F
not listed: [20]
inactive: all other assays above

O=C(O)C(F)(F)C(F)(F)C(=O)O
active: [19] 17.2 µM
inactive: [1] | [2] | [3] | [4] | [5] | [6] | [7] | [8] | [9] | [10] | [11] | [12] | [13] | [14] | [15] | [16] | [17] | [18] | [19]

CC(O)C(F)(F)C(F)(F)F (configuration not stated)
active: [17] 3.08 µM
inactive: [1] | [2] | [3] | [4] | [5] | [6] | [7] | [8] | [9] | [10] | [11] | [12] | [13] | [14] | [15] | [16] | [17] | [18] | [19]
